High-throughput results as filed in PubChem.
Shown are actives, neighbours in structure and some others; about 10% of the full set was active somewhere.
BAZ2B block: blocks human BAZ2B; AlphaScreen BAZ2B-H3K14Ac peptide displacement; Potency, µM (top dose mostly 114 µM), for the others: at the highest dose activity change, negative = inhibition, actives largely listed as inhibitors; 4.4% of 360,000 active; further: on the % scale 0 is the no-effect control and ±100 the full control effect; nearly all actives have a fitted effect of over 60% in size
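BAZ2B 50 nM plus b-H3(5-23)K14Ac 50 nM, PBS pH 7.4/0.01% Tween-20, 30 min RT; compound added (max 110 uM), 30 min RT; streptavidin donor/Ni-chelate acceptor beads 10 ug/mL final, 20 min dark; AlphaScreen read.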
G9a block: inhibitors of human histone lysine methyltransferase G9a. Potency, µM (titrated, usually from 102 µM), inactives show at the top dose activity, negative = inhibition, usual class: inhibitors. AID 504332. G9a H3K9 monomethylation, AlphaScreen, 2 h. 8.8% of 350,000 active. Q96KQ7; further: on the % scale 0 is the no-effect control and ±100 the full control effect; nearly all actives have a fitted effect of over 75% in size
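AlphaScreen read-out: biotin-H3K9 peptide (500 nM) methylation by 20 nM enzyme with 20 uM SAM, 2 h at room temperature after 15 min compound preincubation; anti-monomethyl H3K9 antibody plus donor/acceptor beads, 10 min dark.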
HP1b chromo inh: inhibitors of HP1-beta chromodomain binding to methylated histone tails; Potency, µM (titrated, usually from 114 µM), without a hit: at the highest dose activity change, negative = inhibition, actives largely listed as inhibitors; 0.56% of 390,000 active; AlphaScreen HP1-beta / biotin-H3K9me3 peptide binding; P83916; further: nearly all actives have a fitted effect of over 70% in size
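Compound inhibition of the preformed complex between 50 nM HP1-beta and 50 nM biotinylated H3K9me3 peptide was read by AlphaScreen. Buffer was PBS pH 7.4 with 0.01% Tween-20. Incubations ran 30 min at room temperature, with 10 ug/mL donor/acceptor beads.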
JMJD2A Tudor inh: blocks the human JMJD2A Tudor domain | AlphaScreen JMJD2A-Tudor / H3K4me3 peptide binding | Potency, µM (top dose mostly 114 µM), inactives show at the highest dose activity change, negative = inhibition, most hits filed as inhibitors | 4.4% of 390,000 active | AID 504339; further: on the % scale 0 is the no-effect control and ±100 the full control effect; nearly all actives have a fitted effect of over 50% in size
Target sequence (O75164 whole entry, looked up, the tested form may be a part): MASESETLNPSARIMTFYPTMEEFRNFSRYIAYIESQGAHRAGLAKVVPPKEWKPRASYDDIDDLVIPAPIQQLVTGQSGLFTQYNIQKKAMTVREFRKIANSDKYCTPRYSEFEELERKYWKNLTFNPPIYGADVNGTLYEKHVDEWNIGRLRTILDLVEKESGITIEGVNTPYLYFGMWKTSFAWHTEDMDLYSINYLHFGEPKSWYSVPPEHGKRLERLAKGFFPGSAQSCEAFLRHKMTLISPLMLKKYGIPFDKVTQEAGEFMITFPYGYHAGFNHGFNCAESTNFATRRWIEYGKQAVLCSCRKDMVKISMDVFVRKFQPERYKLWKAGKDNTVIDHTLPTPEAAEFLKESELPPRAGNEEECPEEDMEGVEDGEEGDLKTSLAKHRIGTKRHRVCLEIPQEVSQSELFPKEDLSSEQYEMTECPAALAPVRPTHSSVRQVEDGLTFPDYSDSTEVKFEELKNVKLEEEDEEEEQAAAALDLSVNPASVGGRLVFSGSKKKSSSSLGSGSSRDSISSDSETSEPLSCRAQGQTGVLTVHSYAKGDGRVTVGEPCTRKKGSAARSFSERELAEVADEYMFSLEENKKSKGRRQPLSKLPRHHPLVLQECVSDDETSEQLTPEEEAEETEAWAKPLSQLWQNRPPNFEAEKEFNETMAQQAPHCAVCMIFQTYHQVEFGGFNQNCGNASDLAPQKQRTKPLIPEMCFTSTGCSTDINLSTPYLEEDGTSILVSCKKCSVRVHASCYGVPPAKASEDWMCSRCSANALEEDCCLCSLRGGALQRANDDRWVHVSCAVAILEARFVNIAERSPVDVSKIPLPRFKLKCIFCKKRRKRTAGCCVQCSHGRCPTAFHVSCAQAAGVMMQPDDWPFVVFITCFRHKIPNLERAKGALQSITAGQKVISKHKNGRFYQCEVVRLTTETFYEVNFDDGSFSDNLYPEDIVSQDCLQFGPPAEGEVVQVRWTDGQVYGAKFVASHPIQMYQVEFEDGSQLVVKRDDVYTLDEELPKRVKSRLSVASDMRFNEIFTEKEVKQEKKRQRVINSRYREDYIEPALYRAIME
GLS inhibitor: inhibitors of human glutaminase (GLS). O94925. GLS enzymatic activity, qHTS titration. Potency, µM (top dose mostly 45.5 µM), for inactives: top-dose activity change, negative = inhibition, usual class: inhibitors. 0.21% of 410,000 active; further: on the % scale 0 is the no-effect control and ±100 the full control effect
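Two-point fluorescence kinetic (t0, 30 min RT) for hKGA; glutamate detected via glutamate oxidase–HRP–Amplex Red. Substrate: 1 mM L-glutamine solution; buffer 45 mM KH2PO4, pH 8.2.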
L3MBTL1 inh: L3MBTL1 (human) inhibition; Q9Y468; AlphaScreen L3MBTL1–H3K9me1 peptide binding; Potency, µM (titrated, usually from 57.1 µM), for the others: top-dose activity, negative = inhibition, usual class: inhibitors; 0.66% of 230,000 active; further: on the % scale 0 is the no-effect control and ±100 the full control effect; nearly all actives have a fitted effect of over 60% in size
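First, the protein-peptide complex forms for 30 min at room temperature (L3MBTL1 50 nM, biotinylated H3K9me1 peptide 75 nM). Next, compounds are pin-transferred and incubated 30 min. Finally, AlphaScreen beads are added and read after 30 min.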
The depositor's hits bear a star; [ ] = another dose, or the depositor's remark. The call rests on the fitted dose curve; in most records, active means well fitted curve in the direction sought with a large enough effect; inconclusive means small, poorly fitted or top-dose-only effect, or another doubt; inactive means no such curve, though single readings can be large; an effect the other way counts as inactive or inconclusive. Potency means the concentration at half of the fitted maximal effect.

CNc1nc(-c2c[nH]c3ccccc23)cs1 was read as BAZ2B block 35µM*, G9a block 35µM*, HP1b chromo inh inconclusive, JMJD2A Tudor inh 18µM* and GLS inhibitor -1%.
Screening CCCCNC(=O)/C=C/c1cccs1 returned BAZ2B block 5%, G9a block 19%[59 µM], HP1b chromo inh -10%, JMJD2A Tudor inh 10%[57.1 µM], GLS inhibitor 17% and L3MBTL1 inh 5%.
Screening S=c1[nH]nc(-c2ccco2)n1-c1ccccc1Cl returned BAZ2B block -21%, G9a block inconclusive, HP1b chromo inh 14%, JMJD2A Tudor inh 5µM*, GLS inhibitor -17% and L3MBTL1 inh -7%.
Screening CCN(CC)S(=O)(=O)c1nnc(NC(=O)COc2ccc(Cl)cc2)s1 returned BAZ2B block -14%, G9a block -44%[59 µM], HP1b chromo inh 30%, JMJD2A Tudor inh -21% and GLS inhibitor 4%.
Cc1cc(Nc2ccccc2)c2c([N+](=O)[O-])ccc(C)c2n1 was read as BAZ2B block 28µM*, G9a block 11µM*, HP1b chromo inh inconclusive, JMJD2A Tudor inh 50µM*, GLS inhibitor 1% and L3MBTL1 inh 16µM*.
COc1ccc(/C=C/C(=O)Nc2ccccc2)cc1OC was read as BAZ2B block -15%, G9a block -35%, HP1b chromo inh 29%, JMJD2A Tudor inh -7%, GLS inhibitor 2% and L3MBTL1 inh 2%.
`COc1ccccc1NC(=O)c1cc2c(=O)oc3ccc(C)cc3c2s1` gave BAZ2B block 0%, G9a block 0.71µM*, HP1b chromo inh 37%, JMJD2A Tudor inh -12% and GLS inhibitor -15%.
`CN(C)c1ccc(CNc2nc(-c3ccco3)nn2S(C)(=O)=O)cc1` gave BAZ2B block inconclusive, G9a block inconclusive, HP1b chromo inh 25%, JMJD2A Tudor inh -34% and GLS inhibitor 0%.
Screening CCCC(=O)Nc1ccc2nn(-c3ccc(CC)cc3)nc2c1 returned BAZ2B block 2%, G9a block inconclusive, HP1b chromo inh 6%, JMJD2A Tudor inh -3% and GLS inhibitor 8%.
Screening C=CCNc1ccc(N2C(=O)C3CCC(C)CC3C2=O)cc1[N+](=O)[O-] (stereo not given) returned BAZ2B block inconclusive, G9a block 50µM* and L3MBTL1 inh inconclusive.
`CC(=O)c1c(C)[nH]c(C(=O)OCC(=O)Nc2cccc(S(=O)(=O)N3CCCC3)c2)c1C` gave BAZ2B block 56µM*, G9a block -1%, HP1b chromo inh 7%, JMJD2A Tudor inh -22%, GLS inhibitor 4% and L3MBTL1 inh 1%.
`C=CCn1c(SCC(=O)Nc2nnc(C)s2)nnc1-c1cccnc1` gave BAZ2B block -35%, G9a block -43%, HP1b chromo inh 9%, JMJD2A Tudor inh 56µM* and GLS inhibitor -16%.
CCc1ccc(/C=N/n2c(COc3ccccc3)n[nH]c2=S)cc1 was read as BAZ2B block -26%, G9a block 20µM*, HP1b chromo inh -6%, JMJD2A Tudor inh inconclusive and GLS inhibitor -15%.
Screening Cc1cc(C(=O)O)c2c(=O)n(C)c(=O)n(C)c2n1 returned G9a block -2%[59 µM], HP1b chromo inh 13%, JMJD2A Tudor inh -12% and GLS inhibitor -7%.
Screening CCOC(=O)C(CCc1ccccc1)NC(C)C(=O)N1Cc2cc(OC)c(OC)cc2CC1C(=O)O (stereo not given) returned G9a block -27%[12.7 µM] and GLS inhibitor -2%.
